Tb PYK inh – inhibitors of Trypanosoma brucei pyruvate kinase; 410,000 tested, 0.12% active; TbPYK enzyme, Kinase-Glo Plus ATP luminescence, 45 min; Potency, µM (highest dose often 76.8 µM), without a hit: at the highest dose activity, negative = inhibition, hits mostly inhibitors; also: potency is read from the fitted curve at half-maximal effect; % is scaled to controls: 0 for no effect and ±100 for the full control effect; nearly all actives have a fitted effect of over 50% in size
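Quantitative HTS: titrated library compounds versus trypanosomal pyruvate kinase in TEA buffer (pH 7.2) containing KCl, MgCl2, BSA and Tween-20. Reactions were initiated with ADP, 130 uM final. Kinase-Glo Plus luminescence was read after 45 min at RT.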
RE007 growth inh – less growth of the S. pombe RE007 Vpr strain. Potency, µM (highest dose often 92.2 µM), without a hit: at the top dose activity change, negative = less growth, usual class: inhibitors. AID 651644. S. pombe RE007 Vpr strain, BacTiter-Glo ATP luminescence, 24 h. 360,000 tested, 0.21% active; active = well fitted falling curve with a large enough effect; inconclusive = small, poorly fitted or top-dose-only effect; inactive = no such curve, though single readings can be large or run the other way; also: potency is read from the fitted curve at half-maximal effect; % is scaled to controls: 0 for no effect and ±100 for the full control effect; nearly all actives have a fitted effect of over 50% in size
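Fission yeast RE007 carrying one integrated HIV-1 vpr copy, seeded at OD 0.01 in PMG+AL medium with 23 nL pinned compound. Grown 24 h at 30 degrees; viability read by BacTiter-Glo luminescence after 5 min.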
FBPA Giardia inh – inhibitors of Giardia lamblia fructose-1,6-bisphosphate aldolase. purified Giardia FBPA. Potency, µM (titrated, usually from 59.6 µM), inactives show at the highest dose activity, negative = inhibition, usual class: inhibitors. A8B2U2. 290,000 tested, 0.71% active; also: potency is read from the fitted curve at half-maximal effect; % is scaled to controls: 0 for no effect and ±100 for the full control effect; nearly all actives have a fitted effect of over 55% in size
Target sequence (A8B2U2 whole entry, looked up): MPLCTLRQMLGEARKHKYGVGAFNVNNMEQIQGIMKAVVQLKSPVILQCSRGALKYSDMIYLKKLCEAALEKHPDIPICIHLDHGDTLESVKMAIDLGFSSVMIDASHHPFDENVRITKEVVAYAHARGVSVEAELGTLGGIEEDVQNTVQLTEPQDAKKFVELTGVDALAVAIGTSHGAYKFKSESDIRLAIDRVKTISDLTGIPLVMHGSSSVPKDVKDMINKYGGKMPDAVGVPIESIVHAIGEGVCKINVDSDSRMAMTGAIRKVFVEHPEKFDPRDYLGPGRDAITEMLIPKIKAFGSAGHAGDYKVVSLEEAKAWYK
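Giardia FBPA (40 nM reagent) was preincubated 10 min at RT with compound (up to 57.5 uM final), then substrate plus GAPDH/TPI/NAD/arsenate coupling system with diaphorase/resazurin was added; resorufin fluorescence (525/598 nm) was read after 20 min.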
Shiga toxin inh – blocks Shiga toxin action in Vero cells. Vero cells, Shiga toxin protein synthesis inhibition reporter. 290,000 tested, 9.2% active. inhibition, % at 38.7 µM. AID 2315; in the data active = inhibition mostly above about 28%, no sharp cut-off; inactive = mostly below about 43%; also: 0% is about no effect
LmPK inh – inhibitors of Leishmania mexicana pyruvate kinase | Q27686 | purified LmPK, Kinase-Glo ATP luminescence, 1 h | Potency, µM (top dose mostly 57.5 µM), without a hit: at the highest dose activity change, negative = inhibition, actives largely listed as inhibitors | 290,000 tested, 0.37% active | AID 1721; also: potency is read from the fitted curve at half-maximal effect; % is scaled to controls: 0 for no effect and ±100 for the full control effect
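Kinase-Glo luminescence read after 1 h RT reaction of 0.1 nM LmPK with 0.5 mM PEP and 0.1 mM ADP. Activity scaled between uninhibited and enzyme-free controls.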
CHX counter – affects cycloheximide protein synthesis inhibition readout, counter-screen; cell reporter, cycloheximide protein synthesis inhibition counterscreen; 300,000 tested, 12% active; max response, %; AID 2314; in the data active = max response mostly above about 13%, no sharp cut-off; inactive = mostly below about 14%; also: read at 38.3 µM for the half of the compounds with a filed dose; 0% is about no effect
* marks the source's active call; other numbers are inactive results; i = inactive; ? = inconclusive; · = not tested or not shown; [ ] = remark or other dose. The sample as a whole holds a higher share of hits than the screen did. Unless noted, calls follow the shape of the dose curve; as a rule, active = well fitted curve in the direction sought with a large enough effect; inconclusive = small, poorly fitted or top-dose-only effect, or another doubt; inactive = no such curve, though single readings can be large; an effect the other way counts as inactive or inconclusive.

SMILES	Tb PYK inh	RE007 growth inh	FBPA Giardia inh	Shiga toxin inh	LmPK inh	CHX counter
Nc1nn(-c2ccccc2)nc1C(=O)OCc1ccc(Cl)cc1	-2%	·	·	·	·	·
Cc1ccc(C2=N/C(=C\N3CCCCC3)C(=O)O2)cc1	-1%	4%	-3%	143*	0%	73*
COc1nc2cc(C)ccc2cc1-c1noc(-c2cccnc2)n1	·	·	3%	29	0%	-5
O=C(Cn1c(=O)oc2ccccc21)Nc1ccc2c(c1)OCCO2	-1%	32%	-6%	13	-2%	18*
COn1c(-c2ccccc2)nc2ncccc21	-1%	-15%	-2%	-5	-7%	4
CCn1c(C(=O)NCc2ccc(C)cc2)cc2sc(Cl)cc21	-3%	·	·	·	·	·
COc1ccc2c(c1)oc(=O)c1ccccc12	1%	-8%	5%	71*	4%	33*
CCOC(=O)C1=C(C)NC(C)=C(C(=O)OC)[C@@H]1c1cccc(Cl)c1Cl	·	·	1%[21.7 µM]	·	·	·
CN(C(=O)c1cccc(COc2ccc(Cl)cc2Cl)c1)c1ccccc1	-2%	0%	5%	185*	1%	171*
CC(C)Oc1ccc(CNC(=O)c2cc3ccccn3n2)cc1	-1%	·	·	·	·	·
CN(C)CCNc1ncnc2c1ncn2[C@H]1CN(Cc2ccc3c(c2)OCO3)C[C@@H](CO)O1	-3%	-1%	·	·	·	·
CCn1nc(C)cc1C(=O)NC1CCCc2c1cnn2-c1cc(F)cc(F)c1 (configuration not stated)	-7%	3%	·	13	-5%	11
O=C(N=Nc1c(O)[nH]c2ccccc12)Nc1ccccc1	30%	-2%	·	·	·	·
Nc1ccc(C(=O)OCC(=O)N2CCc3ccccc3C2)cc1[N+](=O)[O-]	-9%	-3%	21%	57*	3%	38*
COc1ccc(OCCSc2ncnc3nc[nH]c23)cc1	1%	-2%	-22%	36	1%	37*
CCCCC1=CC2=C(c3ccco3)C(=O)C(C)(OC(=O)c3ccc(OC)cc3)C(=O)C2=CO1 (configuration not stated)	·	·	5%	·	·	·
Cc1ccc(C(c2sc3nc(-c4ccco4)nn3c2O)N2CCC3(CC2)OCCO3)cc1 (configuration not stated)	-7%	·	·	·	·	·
C/C(=N\NC(=O)c1c(Cl)c(C)nn1C)c1ccc(NC(=O)c2ccncc2)cc1	-1%	10%	0%	26	1%	12*
Nc1ccccc1-n1cccc1	2%	9%	0%	13	4%	13*
COc1ccc(C(=O)Nc2ccc3ccccc3n2)cc1OC	3%	-17%	8%	·	2%	29*
C/C(=N\NC(=O)c1nn(C)cc1Br)c1cccc(NC(=O)c2ccncc2)c1	-5%	·	2%	84*	-8%	50*
Cc1ccc2nc(-c3ccc(NC(=O)COc4c(C)ccc(C)c4C)cc3)sc2c1	3%	·	·	·	·	·
Cc1ccccc1OCC(=O)O/N=C(\N)c1ccncc1	-4%	6%	6%	99*	-2%	45*
Cc1cc(C)nc(NC(=O)/C=C/c2cccs2)c1	-9%	11%	0%	108	-10%	19
O=C(c1cc(-c2ccco2)nc2ccccc12)N1CCN(c2ccc(F)cc2)CC1	-6%	-5%	?	78*	-1%	33*
SMILES	Tb PYK inh	RE007 growth inh	FBPA Giardia inh	Shiga toxin inh	LmPK inh	CHX counter
CCOC(=O)C1CCCN(C(=O)c2ccc3c(c2)N(C)C(=O)/C(=C/c2ccccc2Cl)S3)C1 (configuration not stated)	3%	6%	·	-2	-13%	-2
CCN1C(=O)/C(=C\N(C(C)=O)c2ccccc2)OC1=S	-7%	1%	2%	31*	1%	32*
Cc1ccccc1NC(=O)C(=O)Nc1ccccc1C	-13%	33%	8%	49*	-27%	23*
COc1ccc(C(=O)Nc2ccc3nc4n(c(=O)c3c2)CCCCC4)cc1OC	-11%	-9%	·	·	·	·
COc1ccc2[nH]cc(CCNC(=O)c3cnn(-c4ccc(C)cc4)c3C3CCN(C(=O)OC(C)(C)C)CC3)c2c1	-2%	·	·	·	·	·
O=C(Nc1cc(C(F)(F)F)cc(C(F)(F)F)c1)[C@H]1O[C@@H](n2ccc(=O)[nH]c2=O)[C@H](O)[C@@H]1O	5%	0%	·	·	·	·
CCC1CCCCN1C(=O)CSc1nnc(-c2ccco2)o1 (configuration not stated)	6%	-10%	0%	62*	-4%	37*
CN(CC(=O)Nc1cccc(S(=O)(=O)N(C)C)c1)Cc1ccccc1	2%	7%	2%	28	0%	23*
CCOC(=O)N1CCN(C(=O)c2cc(COc3cccc(C(F)(F)F)c3)on2)CC1	-6%	-24%	2%	60*	5%	46*
CC(C)OCCCNC1=C(Cl)C(=O)c2ccccc2C1=O	-6%	?	0%	66*	-6%	49*
CCOc1ccc(NC(=O)C(NS(=O)(=O)c2ccc3c(c2)CCN3C(C)=O)C(C)C)cc1 (configuration not stated)	2%	·	·	·	·	·
CC(=O)Nc1ccc(Nc2cc(C)nc3c(-c4ccccc4)cnn23)cc1	1%	8%	1%	71*	1%	34*
O=C(CCSCc1ccccc1F)N1CCN(c2ccc(F)cc2)CC1	-5%	·	·	·	·	·
COc1cccc(-c2cncnc2NCc2ccccc2)c1	·	·	-6%	·	·	·
CCCCN(C)CCCNC(=O)c1cccc(N2CCCC2=O)c1	2%	4%	-3%	-11	2%	3
COCC1CCN(C(=O)c2cc(COc3ccc(F)cc3F)on2)C1 (configuration not stated)	-3%	-6%	8%	39	-5%	20*
Cn1cc(Br)c(C(=O)N/N=C/c2cc3c(cc2Cl)OCO3)n1	-2%	-2%	-5%	55	-2%	24*
c1ccc(-c2nc(N3CCOCC3)sc2-c2ccccc2)cc1	3%	3%	-6%	-1	-8%	8
CCCC[C@]12Cc3cc(C#N)ccc3C(O1)c1c(c3cc(F)ccc3oc1=O)O2	·	·	-23%[12.9 µM]	i	-5%[11.5 µM]	2
Cc1cccc(Cc2nnc(CCC(=O)NCc3ccncc3C)o2)c1	4%	-18%	6%	35	5%	31*
Cc1cc(C(=O)N/N=C/c2ccc(N(C)C)o2)cs1	?	2%	·	18	-16%	3
c1ccc(-c2cc(N3CCOCC3)nc(-c3ccccc3)n2)cc1	5%	-2%	10%	-11	-3%	3
N=C1/C(=C\c2ccc(-c3cccc(C(=O)O)c3)o2)C(=O)N=C2SC=C(c3ccccc3)N12	-1%	-5%	-18%	56*	-11%	26*

Compound activity as filed in PubChem BioAssay.
